Among the data in PubChem BioAssay AID1508607 (The Scripps Research Institute Molecular Screening Center, 2020) are activation values, retold here.

In all, about 2,300 compounds went through this assay and about 20 (0.9%) were called active. The sample as a whole holds a higher share of actives than the screen did. Values without a mark were called inactive.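 How the source made its calls: active means mean percent activation across replicates above the counterscreen hit cutoff of 9.17%; inactive means the rest.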

This assay deals with Glucose-dependent insulinotropic receptor (Homo sapiens) (UniProt Q8TDV5). The assay can be described thus: GPR119 activators in beta-arrestin cells, confirmation, counter-screen for GPR151 activator project, cell-based, PathHunter beta-arrestin, luminescence, set 2 (AID 1508607).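 Further: 0% = median of sample wells and 100% = wells given EA reagent.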 The conditions noted are these: 90 min, at 11.2 µM, stronger effect = higher value.
Sequence of Glucose-dependent insulinotropic receptor (Homo sapiens) (Q8TDV5 whole entry, looked up): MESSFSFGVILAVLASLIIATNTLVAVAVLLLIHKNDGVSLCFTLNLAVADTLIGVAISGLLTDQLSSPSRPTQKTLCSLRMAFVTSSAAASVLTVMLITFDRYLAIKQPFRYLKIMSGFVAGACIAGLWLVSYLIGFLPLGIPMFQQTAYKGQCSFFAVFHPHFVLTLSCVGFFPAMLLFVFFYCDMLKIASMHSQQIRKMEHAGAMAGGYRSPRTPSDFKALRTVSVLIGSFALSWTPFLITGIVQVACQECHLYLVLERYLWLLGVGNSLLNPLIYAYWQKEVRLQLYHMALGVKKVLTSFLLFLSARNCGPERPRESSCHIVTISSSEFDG
As for `CCCCCCCCCCCCCC/C(C(=O)O)=C(\C)C(=O)O`, the activation is -2.17%. For `CCCn1cc(SCC(=O)Nc2ccc(OC)cc2OC)c2ccccc21`, the activation is 4.73%. Regarding `COc1ccc(NS(=O)(=O)c2ccc(NC(=S)NC(C)=O)cc2)cc1`, the activation was 3.81%. As to `CCN(CC)c1ccc2cc(-c3nnc(NCc4ccc(F)cc4)s3)c(=O)oc2c1`, the activation is 0.77%. Then `CC1Oc2cccnc2N(Cc2cccc(C#N)c2)C1=O` (stereo not given), with 0.9%; and `Cc1ccc(NC(=O)CN(C)S(=O)(=O)c2ccc(Br)cc2)cc1Cl`, with 4.66%. As for `CC(C)OCCCNC(=O)CN(c1ccc(OCc2ccccc2)cc1)S(C)(=O)=O`, the activation was -1.63%.

As for `C=CCN1/C(=C\C=C2\C=Nc3ccc(Br)cc32)C=Cc2ccc(C)cc21`, the activation is 20.7% (active). Regarding `CCn1c(SC(C)C(=O)OC)nc2c(c1=O)SC(C)C2` (stereo not given), the activation is -0.05%. Regarding `Nc1ccc(C(=O)NCC2COc3ccccc3O2)cc1[N+](=O)[O-]` (stereo not given), the activation is 6.14%. As to `CC(C)c1onc(C(=O)NC2CCCCC2)c1[N+](=O)[O-]`, the activation was -2.5%. The figure for `COc1ccc(Cn2c(C)c(C)n3c4c(=O)n(CCCO)c(=O)n(C)c4nc23)cc1` is 1.31%.

On to `CCOC(=O)CCCN(Cc1ccc(F)cc1)S(=O)(=O)c1ccc(F)c(C)c1`, for which the activation is 0.45%. The figure for `O=C(CNc1ccccc1)N/N=C/c1cc([N+](=O)[O-])ccc1O` is -3.89%. Regarding `COc1ccc(S(=O)(=O)CCC(=O)N2CCc3ccccc32)cc1`, the activation is 1.93%.

Take `O=c1oc2ccc3ccccc3c2cc1-c1nnc(Nc2ccc(Oc3ccc4ccccc4c3Cl)c(Cl)c2)s1`: the activation was 0.97%.

On to `O=C(COc1ccccc1[N+](=O)[O-])N/N=C/c1ccc(Br)cc1`, for which the activation was 0.11%. Then `O=C(NCc1ccco1)c1ccc2ccccc2c1`, with 1.88%. With `O=C(O)c1c(CNC2CCCc3ccccc32)c2ccccc2n1Cc1ccccc1` (stereo not given), the activation is -2.12%. The figure for `Cc1cccc(NC(=O)c2c(-c3ccccc3Cl)noc2C)c1C` is 0.14%; for `O=C(NCCSCc1ccccc1)c1ccc[nH]c1=S` it is 2.53%; for `CCC(=O)Nc1ccc(NC(=O)CSc2nc3c(c(=O)n(C)c(=O)n3C)n2C)cc1` it is -0.37%.

Turning to `CCc1ccccc1NC(=O)Cn1nnc(C(=O)OC)c1C(=O)OC`, the activation is 3.17%. For `CCn1cnc2sc(C(=O)Nc3ccc(Cl)c(Cl)c3)c(C)c2c1=O`, the activation is 0.88%. As to `Cc1n[nH]c(C)c1S(=O)(=O)NCc1ccc(F)cc1`, the activation is -0.09%. In the case of `CCCCOc1ccc(C(=O)Nc2c3c(nn2-c2cccc(Cl)c2)CSC3)cc1`, the activation is 5.97%.

Take `COC(=O)c1ccccc1NC(=O)c1cc2ccccc2oc1=O`: the activation was 2.29%. Take `Cc1cc(Nc2ccc(N3CCOCC3)cc2)nc(Nc2ccc(-n3ccnc3)cc2)n1`: the activation was 3.07%.

In the case of `CCC1CN(CCNC(=O)c2ccc(C(C)=O)s2)Cc2cc(OC)ccc2O1` (stereo not given), the activation is 2.67%.

`CC1=NNC(=O)C1CCC(=O)N/N=C(\C)c1ccc(C)cc1` (stereo not given): the activation was -4.69%. On to `CC1CCN(Cc2nnnn2CC(=O)NCC2CCCO2)CC1` (stereo not given), for which the activation is 4.51%. With `C(=N\Nc1nnnn1-c1cccc2ccccc12)/c1ccc2c(c1)OCO2`, the activation is 3.7%. On to `Cc1cccc2c(N3CCCC3)nc(CNS(=O)(=O)c3ccc4c(c3)OCCO4)nc12`, for which the activation was -0.61%. Take `COc1cc(S(=O)(=O)N2CCN(c3ccc(C)c(C)c3)CC2)ccc1F`: the activation was 1.41%. The figure for `O=C1CCCN1CCCNc1nc(-c2cccc(Cl)c2)c2c(n1)-c1ccccc1OC2` is -1.27%; for `Cc1ccc(S(=O)(=O)N2CCN3C(=O)[C@H](Cc4ccc(Cl)cc4)NC(=O)[C@H]3C2)cc1` it is 1.14%. On to `COc1cc(/C=C2/C(=N)N3OC(C)=CC3=NC2=O)ccc1OCCOc1ccc(C)cc1`, for which the activation is 2.89%. The figure for `c1ccc(Oc2nc(NC3CC3)c3ncn(-c4ccsc4)c3n2)cc1` is 10.5% (active). The figure for `CCSc1nnc(CSc2ncccn2)n1-c1ccccc1` is -3.02%; for `O=C(CSc1ccc2nnc(-c3ccncc3)n2n1)Nc1ccc(C(F)(F)F)cc1` it is -0.42%; for `O=C(CCCn1c(=O)[nH]c2ccccc2c1=O)NC1CCCC1` it is -1.75%. Regarding `Cc1c(Cl)cccc1NS(=O)(=O)c1c(C(C)C)cc(C(C)C)cc1C(C)C`, the activation was 9.78% (active).

`CCOC(CNc1ncnc2sc(C)c(C)c12)OCC`: the activation was 0.97%. For the compound `CC(C)(C)NC(=S)Nc1cccc(F)c1`, the activation was 6.02%. The figure for `Cn1c(SCc2ccc(F)cc2)nc2ccc(C(=O)N3CCC(C(N)=O)CC3)cc21` is 0.07%; for `CCOC(=O)c1cnc2c(OC)cccc2c1N1CCN(CC)CC1` it is -1.9%; for `O=C1N[C@H](Cc2ccc(O)cc2)C(=O)N2CCN(Cc3cnn(-c4cccc(Cl)c4)c3)C[C@H]12` it is 3.76%. As for `Cc1cc(/C=C2/C(=N)N3C=CSC3=NC2=O)c(C)n1-c1ccc(Cl)cc1`, the activation is -1.56%. As to `COc1ccc(-n2ncc3c(Nc4ccc(C(C)C)cc4)ncnc32)cc1`, the activation was 9.19% (active).

Consider `CSC1=NCCN1C(=O)COc1ccc2ccccc2c1`, for which the activation is -1.84%. In the case of `CCC(=O)N1CCc2cc(S(=O)(=O)NCCN(CC)c3ccccc3)ccc21`, the activation is -1.16%. With `C/C(=N/NC(=O)CNC(=O)c1ccccc1F)c1cccc([N+](=O)[O-])c1`, the activation is -2.45%. The figure for `COc1ccc(N(C(=O)C(C)Oc2ccccc2)C2C=CS(=O)(=O)C2)c(OC)c1` (stereo not given) is -0.94%. The figure for `Cc1cc2c(cc1C)C(c1cc([N+](=O)[O-])ccc1Cl)CC(=O)N2` (stereo not given) is 0.43%; for `Cn1cc(SCC(=O)Nc2ccccc2C(F)(F)F)c2ccccc21` it is 3.59%.

`CC(C)c1ccccc1OCC(=O)Nc1ccccc1Cl`: the activation is -0.8%. The figure for `CCC(=O)N1CCN(c2ccc(NC(=O)c3ccco3)cc2)CC1` is 0.71%; for `COc1ccc(-c2noc(CC(=O)NCCN3CCOCC3)n2)cc1` it is 0.07%. In the case of `CCNC(=O)C(=O)Nc1ccc(OC)cc1`, the activation is -1.66%.

As to `COCC1CCN(c2nc3nonc3nc2NC2CCCC2)CC1`, the activation is 2.9%. Consider `Cc1cc(OCC(=O)Nc2sc(C)c(C)c2C(N)=O)ccc1Br`, for which the activation was 3.41%. As to `CCc1c(C)sc(NC(NC(=O)C(C)C)(C(F)(F)F)C(F)(F)F)c1C#N`, the activation is -0.12%. Consider `Cn1ccnc1C(=O)C1CCCN(C(=O)CCc2nnc(-c3ccccc3)o2)C1` (stereo not given), for which the activation is 2.54%. In the case of `COc1ccc(CNC(=O)C(NS(=O)(=O)c2ccc3c(c2)oc(=O)n3C)C(C)C)cc1` (stereo not given), the activation is -0.7%. As for `CCN(CC)S(=O)(=O)c1ccc(-c2csc(=Nc3ccccc3OC)n2CC)cc1`, the activation was -1.01%. Take `O=C(c1ccccc1)N1N=C(c2ccccc2)CC1(O)C(F)(F)C(F)(F)F` (stereo not given): the activation was 4.17%.

For the compound `COc1ccc(N2CCN(c3ncnc4sc(C(=O)N5CCC(C(N)=O)(N6CCCCC6)CC5)c(C)c34)CC2)cc1`, the activation is 0.57%. Then `COCCCNC(=O)/C(=C\c1ccco1)NC(=O)c1ccc(C)cc1`, with -2.09%; and `Cc1ccc(S(=O)(=O)N2CCCC2CNC(=O)C(=O)NC2CCCC2)cc1` (stereo not given), with -1.44%. Then `Clc1nc(NCc2ccccc2)c2ncn(-c3ccccc3)c2n1`, with -3.84%; and `N#CCCN1CCN(c2ccc(F)cc2[N+](=O)[O-])CC1`, with 3.88%.

As to `CCC(C)OC(=O)C1=C(C)NC(=O)NC1c1cc(Br)ccc1OC` (stereo not given), the activation is 1.91%. As for `COc1ccc(/C(C)=N/NC(=O)C(C)Nc2ccc(Cl)cc2)cc1` (stereo not given), the activation was -2.32%. For `CCOc1ccc(/C=C2\SC(=S)N(CC(=O)Nc3ccc(O)cc3)C2=O)cc1`, the activation was -3.84%. The figure for `CCn1c(=O)c2cc(C(=O)Nc3ccsc3C(=O)OC)sc2c2ccccc21` is -1.75%; for `O=C(O/C(=C/c1nc2ccccc2n1Cc1cccc2ccccc12)c1ccc(Cl)cc1)c1ccc(Cl)cc1` it is -1.84%; for `COc1cc(Nc2ccnc(Nc3ccc(N4CCOCC4)cc3)n2)cc(OC)c1OC` it is 7.31%. Then `Cc1ccc(Nc2nc(Cl)nc(N3CCOCC3)n2)cc1Cl`, with -1.69%; and `COc1cc2nc(SCC(N)=O)n3nc(CCn4nc(C)cc4C)nc3c2cc1OC`, with 1.45%; and `O=C(NCCCN1CCOCC1)/C(=C/c1ccc(-c2cccc(C(F)(F)F)c2)o1)NC(=O)c1ccc(Cl)cc1`, with 9.32% (active). Consider `COc1ccc(-c2cc(-c3ccccc3)c(C#N)c(SC3CCCCC3O)n2)cc1` (stereo not given), for which the activation was 4.49%. As for `COc1ccc(CCNc2cc(C)nc(Nc3ccc(-n4ccnc4)cc3)n2)cc1`, the activation is 6.54%. Then `COc1cc(NC(=O)c2onc(C)c2Cl)cc(OC)c1OC`, with -1.44%; and `Cc1csc(CNC(=O)CC2C(=O)NCCN2Cc2ccc(F)cc2Cl)n1` (stereo not given), with 3.99%; and `CCC(Sc1nc(NC2CCCCC2)c2ccccc2n1)C(=O)Nc1ccc2c(c1)OCO2` (stereo not given), with 0.68%. The figure for `CCC(=O)N1CCN(c2ccc(NC(=O)C(C)(C)C)cc2)CC1` is 0.46%. As to `Cc1cc(Oc2nc3ccccn3c(=O)c2/C=C(\C#N)C(=O)N2CCCCC2)ccc1Cl`, the activation is -22.9%.

`COc1ccc(C(=O)N/N=C/c2ccc(O)cc2O)cc1OC`: the activation is 1.94%. Regarding `CCC(C(=O)N1CCOCC1)n1c2ccccc2c2cn[nH]c(=O)c21` (stereo not given), the activation is -3.25%. Then `COC(=O)c1cn(-c2ccccc2)nc1-c1ccc(F)cc1`, with 0.06%.
